# Data: a collection of fitness landscapes (doi:10.1126/science.1257360)
# Whole data set: some 140,000 sequences, median “enrichment ratio after two sorts for PhoP signalling” near 0, cut for the highest 2% near 11. Only a selection was taken, and the highest values are over-represented in it overall.
# B1: PhoQ; a variant is named by its letters at X, in order, P23837 (parent)
# chain: MKKLLRLFFPLSLRVRFLLATAAVVLVLSLAYGMVALIGYSVSFDKTTFRLLRGESNLFYTLAKWENNKLHVELPENIDKQSPTMTLIYDENGQLLWAQRDVPWLMKMIQPDWLKSNGFHEIEADVNDTSLLLSGDHSIQQQLQEVREDDDDAEMTHSVAVNVYPATSRMPKLTIVVVDTIPVELKSSYMVWSWFIYVLSANLLLVIPLLWVAAWWSLRPIEALAKEVRELEEHNRELLNPATTRELTSLVRNLNRLLKSERERYDKYRTTLTDLTHSLKTPLXXLQXXLRSLRSEKMSVSDAEPVMLEQISRISQQIGYYLHRASMRGGTLLSRELHPVAPLLDNLTSALNKVYQRKGVNISLDISPEISFVGEQNDFVEVMGNVLDNACKYCLEFVEISARQTDEHLYIVVEDDGPGIPLSKREVIFDRGQRVDTLRPGQGVGLAVAREITEQYEGKIVAGESMLGGARMEVIFGRQHSAPKDE
# Variants of: B1
# Test: enrichment ratio after two sorts for PhoP signalling (ratio (wild type AVST 3.29)); higher = more functional
# Settings: with PhoP (E. coli)
row,Variant,enrichment ratio
1,IDWP,≤ 0.25
2,HREC,≤ 0.25
3,GNSH,1.23
4,IQIR,≤ 0.25
5,DTPS,≤ 0.25
6,GPWS,≤ 0.25
7,ESVV,≤ 0.25
8,CSLS,21.9
9,CSLA,2.15
10,CSLP,≤ 0.25
11,CSLY,0.296
12,CSLT,11.7
13,CSFT,≤ 0.25
14,NPIK,≤ 0.25
15,DVWP,≤ 0.25
16,DDAS,≤ 0.25
17,MEAH,28.9
18,GVAH,0.601
19,MVTH,2.25
20,SFAH,≤ 0.25
21,MCAH,2.04
22,HPAH,≤ 0.25
23,TEAH,40
24,SEAH,31.6

row,Variant,enrichment ratio
1,QEAH,≤ 0.25
2,MVAH,12.3
3,NEAH,≤ 0.25
4,MKAH,≤ 0.25
5,YETW,≤ 0.25
6,REHR,≤ 0.25
7,VKCV,≤ 0.25
8,MGTW,≤ 0.25
9,FNVE,≤ 0.25
10,NWYH,≤ 0.25
11,HLAW,≤ 0.25
12,VCYP,≤ 0.25
13,MRAI,≤ 0.25
14,TEFK,1.68
15,MFLG,0.27
16,HPLG,≤ 0.25
17,TELG,27.4
18,HELA,≤ 0.25
19,HYLG,≤ 0.25
20,HELG,12.3
21,MPLG,≤ 0.25
22,NELG,2.34
23,MELG,22.3
24,EFRW,≤ 0.25

row,Variant,enrichment ratio
1,YYAI,≤ 0.25
2,AISP,≤ 0.25
3,SFQS,≤ 0.25
4,NRHR,≤ 0.25
5,MSNW,≤ 0.25
6,PCTN,≤ 0.25
7,TDQW,≤ 0.25
8,LVST,≤ 0.25
9,RVEC,≤ 0.25
10,ASHF,≤ 0.25
11,CTTF,≤ 0.25
12,AVHF,≤ 0.25
13,ASTF,11.8
14,AHTF,≤ 0.25
15,AVTF,11.4
16,CSTF,15.8
17,LTTF,≤ 0.25
18,YTTF,≤ 0.25
19,CITF,≤ 0.25
20,ATTF,18.8
21,ADTF,≤ 0.25
22,QRGI,≤ 0.25
23,VSMY,≤ 0.25
24,YGPL,≤ 0.25

row,Variant,enrichment ratio
1,AGVR,≤ 0.25
2,TLEC,≤ 0.25
3,VESY,≤ 0.25
4,YITC,≤ 0.25
5,QKNA,≤ 0.25
6,AKTF,2.43
7,AITF,15
8,KSTF,≤ 0.25
9,IPNS,≤ 0.25
10,WFEY,≤ 0.25
11,AYPG,≤ 0.25
12,LTLN,≤ 0.25
13,LTLS,≤ 0.25
14,TDLT,7.28
15,TDLN,14.9
16,TDTH,8.19
17,KDLN,≤ 0.25
18,TDTI,14.6
19,CDLS,≤ 0.25
20,TDTK,≤ 0.25
21,TDYI,≤ 0.25
22,TDLA,14
23,TDLS,18
24,VMTR,≤ 0.25

row,Variant,enrichment ratio
1,STQS,≤ 0.25
2,KTAN,≤ 0.25
3,DFLN,≤ 0.25
4,NTCK,≤ 0.25
5,QLKF,≤ 0.25
6,TFQG,12.3
7,RGQG,≤ 0.25
8,TVQG,14.6
9,GGQG,≤ 0.25
10,PLQG,≤ 0.25
11,NFQG,≤ 0.25
12,NVQG,≤ 0.25
13,TGQG,15.7
14,KAQG,≤ 0.25
15,PFQG,≤ 0.25
16,PVQG,≤ 0.25
17,TLQG,11.8
18,VFKH,≤ 0.25
19,NHHA,≤ 0.25
20,ILFN,≤ 0.25
21,FTCA,≤ 0.25
22,STNQ,1.23
23,FWKT,≤ 0.25
24,LMTM,≤ 0.25

row,Variant,enrichment ratio
1,EMQG,≤ 0.25
2,TMQG,11.9
3,HAQG,≤ 0.25
4,TITY,≤ 0.25
5,NQAM,≤ 0.25
6,SFAT,≤ 0.25
7,GTAM,≤ 0.25
8,FQAM,≤ 0.25
9,SNCK,0.609
10,SNWM,≤ 0.25
11,SLAT,≤ 0.25
12,SNAM,13.5
13,ITAM,0.308
14,TTAM,17.5
15,TQAM,25.5
16,SQAT,12.5
17,EQWF,≤ 0.25
18,TQKS,≤ 0.25
19,TDDA,≤ 0.25
20,HGKC,≤ 0.25
21,ILFG,≤ 0.25
22,SQAM,21.4
23,SEAM,15.9
24,STAM,12.1

row,Variant,enrichment ratio
1,WQAM,≤ 0.25
2,YTAM,≤ 0.25
3,SERM,≤ 0.25
4,SPAM,≤ 0.25
5,SFAM,≤ 0.25
6,RSGP,≤ 0.25
7,ILCM,≤ 0.25
8,CSYF,≤ 0.25
9,EGPL,≤ 0.25
10,STKG,≤ 0.25
11,TAEP,0.518
12,VSNR,≤ 0.25
13,TTLN,23.9
14,TKLN,8.35
15,YTLN,8.58
16,ITLN,1.49
17,AKLN,14
18,GGCN,0.54
19,RGCN,≤ 0.25
20,TGCN,42.2
21,STLN,14.8
22,SPLN,≤ 0.25
23,KYLN,≤ 0.25
24,AILN,4.12

row,Variant,enrichment ratio
1,AGQV,≤ 0.25
2,QSKK,≤ 0.25
3,HWTI,≤ 0.25
4,QAFH,9.93
5,QFDR,≤ 0.25
6,QGQP,≤ 0.25
7,LKDC,≤ 0.25
8,PWTA,≤ 0.25
9,LSFA,≤ 0.25
10,YDML,≤ 0.25
11,NVCN,≤ 0.25
12,NICN,≤ 0.25
13,ATLN,17.9
14,ATQN,≤ 0.25
15,RICN,≤ 0.25
16,SPCN,≤ 0.25
17,TVCN,26.1
18,AHCN,≤ 0.25
19,AWCN,≤ 0.25
20,AICN,18.7
21,ADCN,11.5
22,ATCN,3.42
23,CTFI,9.39
24,DTFW,≤ 0.25

row,Variant,enrichment ratio
1,LRFL,≤ 0.25
2,IIPK,≤ 0.25
3,EKLK,≤ 0.25
4,QVPD,≤ 0.25
5,ENFI,≤ 0.25
6,QKFY,≤ 0.25
7,TDCN,15.7
8,KDCN,≤ 0.25
9,SGCN,11.5
10,ANCN,33
11,ASLN,9.05
12,HWCN,≤ 0.25
13,ASCN,15.3
14,ANLN,8.47
15,SGCK,8.85
16,SGLN,10.9
17,LTCN,≤ 0.25
18,VRCN,≤ 0.25
19,MIMG,≤ 0.25
20,MYAM,≤ 0.25
21,RCLW,≤ 0.25
22,SMWE,≤ 0.25
23,ALQI,≤ 0.25
24,PLLC,≤ 0.25

row,Variant,enrichment ratio
1,MISF,3.65
2,AACN,12.7
3,LWCN,≤ 0.25
4,KACN,≤ 0.25
5,AALN,8.23
6,YTCN,≤ 0.25
7,TTCN,11.9
8,KGPM,≤ 0.25
9,SMIS,≤ 0.25
10,MENM,≤ 0.25
11,TEND,23.1
12,NEVI,4.98
13,TEYD,≤ 0.25
14,TEVI,12.8
15,MCVI,≤ 0.25
16,MEVI,18.2
17,TEVA,6.58
18,MMVI,≤ 0.25
19,TENM,15.7
20,TEGD,≤ 0.25
21,NENM,≤ 0.25
22,ESVY,≤ 0.25
23,NGGL,≤ 0.25
24,LFQL,≤ 0.25

row,Variant,enrichment ratio
1,KSDP,≤ 0.25
2,FMMA,≤ 0.25
3,TENY,11.3
4,TENL,6.63
5,TENS,8.17
6,PRSQ,≤ 0.25
7,TGHK,≤ 0.25
8,FSEI,≤ 0.25
9,AAMG,9.84
10,YTST,≤ 0.25
11,SQST,6.97
12,FTST,≤ 0.25
13,SEST,18.4
14,SRST,≤ 0.25
15,TEST,23.4
16,NEST,3.45
17,QEST,1.97
18,YEST,12.8
19,PLIK,≤ 0.25
20,AQAT,5.01
21,SLNT,≤ 0.25
22,FKYM,≤ 0.25
23,TANH,≤ 0.25
24,TAKH,≤ 0.25

row,Variant,enrichment ratio
1,HFAH,≤ 0.25
2,TASH,11.7
3,TAAH,19.2
4,KASH,≤ 0.25
5,YMQV,≤ 0.25
6,FCDV,≤ 0.25
7,AIQI,0.475
8,TIWI,≤ 0.25
9,TINR,15.4
10,TIRA,≤ 0.25
11,RINR,≤ 0.25
12,RIQI,≤ 0.25
13,TITS,15.9
14,TIYI,4.29
15,TIQI,12.3
16,TIRM,5.12
17,WINR,≤ 0.25
18,TIWS,15.7
19,KTHN,≤ 0.25
20,SPNA,≤ 0.25
21,NRQT,≤ 0.25
22,APHK,≤ 0.25
23,IMQV,≤ 0.25
24,LPRC,≤ 0.25

row,Variant,enrichment ratio
1,EVLG,≤ 0.25
2,TISA,10.6
3,TIEG,11.8
4,RISC,≤ 0.25
5,WISS,≤ 0.25
6,TINN,12.6
7,WISC,≤ 0.25
8,RINN,≤ 0.25
9,TISC,15
10,TIMG,3.15
11,PSEG,≤ 0.25
12,TINL,9.31
13,TISS,11.9
14,WFHG,≤ 0.25
15,MFFV,≤ 0.25
16,SPGL,≤ 0.25
17,VISE,≤ 0.25
18,FCRN,≤ 0.25
